# Measurements: ChEMBL document CHEMBL3988442, “University of Dundee, Small-Polar-MMV Screening Library” (2021)
# For some of these results: Potency and affinity values are given separately.
# How the values were obtained:
# Set-up in all cases: scale not given: direction of the effect not stated beside the values
# [1] = biological target: Protein translocase subunit SecA (Escherichia coli (strain K12)) (UniProt P10408); assay: Assay to Identify E. coli SecA ATPase Inhibitors; format: functional; conditions: 30 µM
# Chain of Protein translocase subunit SecA (Escherichia coli (strain K12)) (P10408 whole entry): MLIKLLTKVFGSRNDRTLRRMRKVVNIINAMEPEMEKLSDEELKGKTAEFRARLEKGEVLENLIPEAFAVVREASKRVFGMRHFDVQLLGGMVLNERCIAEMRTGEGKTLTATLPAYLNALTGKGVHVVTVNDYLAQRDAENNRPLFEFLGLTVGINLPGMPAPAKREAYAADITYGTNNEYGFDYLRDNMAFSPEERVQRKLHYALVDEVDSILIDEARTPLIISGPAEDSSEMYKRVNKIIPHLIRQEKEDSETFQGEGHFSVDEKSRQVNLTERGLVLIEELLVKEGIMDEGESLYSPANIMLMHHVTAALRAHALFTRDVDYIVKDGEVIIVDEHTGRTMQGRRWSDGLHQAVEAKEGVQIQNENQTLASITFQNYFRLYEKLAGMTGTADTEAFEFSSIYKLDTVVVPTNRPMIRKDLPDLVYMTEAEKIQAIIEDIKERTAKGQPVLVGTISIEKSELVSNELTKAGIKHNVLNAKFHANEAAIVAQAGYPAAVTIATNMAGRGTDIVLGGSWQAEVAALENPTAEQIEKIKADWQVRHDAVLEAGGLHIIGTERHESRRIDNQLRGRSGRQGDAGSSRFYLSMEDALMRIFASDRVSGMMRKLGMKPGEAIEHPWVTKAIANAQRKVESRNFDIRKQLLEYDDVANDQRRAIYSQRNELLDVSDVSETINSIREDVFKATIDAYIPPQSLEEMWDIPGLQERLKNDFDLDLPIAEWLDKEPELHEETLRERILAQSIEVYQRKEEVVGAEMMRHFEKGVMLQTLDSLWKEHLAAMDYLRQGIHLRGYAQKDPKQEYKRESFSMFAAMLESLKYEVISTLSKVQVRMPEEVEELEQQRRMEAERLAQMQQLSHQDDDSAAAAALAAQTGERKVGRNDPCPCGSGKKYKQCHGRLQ
# [2] = biological target: T1, Ubiquitin-activating enzyme e1, putative (Leishmania donovani (strain BPK282A1)) (UniProt E9BSI1); assay: Leishmania donovani Ubiquitin Activating Enzyme (LdE1); format: functional; conditions: 30 µM
# T1 sequence (whole entry): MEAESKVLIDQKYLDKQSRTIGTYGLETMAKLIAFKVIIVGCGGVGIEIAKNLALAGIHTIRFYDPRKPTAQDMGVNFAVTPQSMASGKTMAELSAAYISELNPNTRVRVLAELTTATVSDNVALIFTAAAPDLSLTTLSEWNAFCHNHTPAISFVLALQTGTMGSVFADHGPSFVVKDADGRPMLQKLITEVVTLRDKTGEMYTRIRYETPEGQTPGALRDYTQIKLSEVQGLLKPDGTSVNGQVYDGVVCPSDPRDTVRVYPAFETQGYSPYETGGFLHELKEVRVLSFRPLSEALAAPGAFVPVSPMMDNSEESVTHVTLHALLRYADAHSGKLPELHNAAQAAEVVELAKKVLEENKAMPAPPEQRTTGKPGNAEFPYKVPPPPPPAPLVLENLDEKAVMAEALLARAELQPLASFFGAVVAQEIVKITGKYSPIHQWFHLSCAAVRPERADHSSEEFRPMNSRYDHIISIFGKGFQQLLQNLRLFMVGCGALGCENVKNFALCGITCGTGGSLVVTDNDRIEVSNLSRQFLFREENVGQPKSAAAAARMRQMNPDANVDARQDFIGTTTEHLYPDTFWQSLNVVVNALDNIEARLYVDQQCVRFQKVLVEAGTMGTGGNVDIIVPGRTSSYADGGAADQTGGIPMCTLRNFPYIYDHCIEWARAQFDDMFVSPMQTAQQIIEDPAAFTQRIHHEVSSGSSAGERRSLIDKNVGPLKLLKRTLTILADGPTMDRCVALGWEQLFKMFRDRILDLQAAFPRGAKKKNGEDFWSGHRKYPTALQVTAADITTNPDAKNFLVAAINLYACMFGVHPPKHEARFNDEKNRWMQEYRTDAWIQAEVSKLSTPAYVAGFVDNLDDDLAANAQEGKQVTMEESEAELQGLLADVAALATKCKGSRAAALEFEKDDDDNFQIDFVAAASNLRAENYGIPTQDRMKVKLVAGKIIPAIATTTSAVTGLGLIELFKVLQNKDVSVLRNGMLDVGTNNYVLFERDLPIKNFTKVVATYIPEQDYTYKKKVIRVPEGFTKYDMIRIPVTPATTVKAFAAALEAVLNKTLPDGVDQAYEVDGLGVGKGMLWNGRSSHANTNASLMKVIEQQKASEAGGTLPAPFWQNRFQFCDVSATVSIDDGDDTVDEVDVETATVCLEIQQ
# [3] = biological target: AMP-activated protein kinase, AMPK (Homo sapiens) (UniProt P54646+O43741+P54619+Q9UGJ0+Q9Y478+Q13131+Q9UGI9); assay: AMP-dependent Kinase enzyme assay. An in vitro enzyme assay that detects ADP turnover that is directly proportional to AMPK activity. This uses naive AMPK that is activated during the assay with MK-8722; format: functional; conditions: 30 µM
# [4] = biological target: Sialic acid-binding Ig-like lectin 9 (Homo sapiens) (UniProt Q9Y336); assay: Hs-Siglec9 ALPHAscreen SOP 20170721; conditions: 10 µM
# Chain of Sialic acid-binding Ig-like lectin 9 (Homo sapiens) (Q9Y336 whole entry): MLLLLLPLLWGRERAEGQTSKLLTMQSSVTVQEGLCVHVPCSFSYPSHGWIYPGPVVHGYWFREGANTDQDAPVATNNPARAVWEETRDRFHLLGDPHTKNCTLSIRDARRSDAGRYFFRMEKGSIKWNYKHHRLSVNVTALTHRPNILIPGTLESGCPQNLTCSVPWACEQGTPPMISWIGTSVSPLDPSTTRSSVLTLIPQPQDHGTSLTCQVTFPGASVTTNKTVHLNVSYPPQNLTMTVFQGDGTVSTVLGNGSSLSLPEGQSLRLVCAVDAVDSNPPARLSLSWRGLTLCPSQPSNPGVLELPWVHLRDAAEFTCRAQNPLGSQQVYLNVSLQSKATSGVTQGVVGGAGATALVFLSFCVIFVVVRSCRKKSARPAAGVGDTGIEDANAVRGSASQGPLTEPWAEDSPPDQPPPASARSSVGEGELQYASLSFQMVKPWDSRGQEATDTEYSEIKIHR
# [5] = tested on: Trypanosoma cruzi; assay: Trypanosoma cruzi phosphomannomutase and mannose-1-phosphate guanylyltransferase assay; format: functional; conditions: 10 µM
# [6] = biological target: T2, Arginase-2, mitochondrial (Homo sapiens) (UniProt P78540); assay: in vitro enzyme assay to detect the production of urea directly proportional to the activity of Arginase II; format: functional; conditions: 33.3 µM; note: in the data most compounds retested in dose-response had high values
# T2 sequence (whole entry): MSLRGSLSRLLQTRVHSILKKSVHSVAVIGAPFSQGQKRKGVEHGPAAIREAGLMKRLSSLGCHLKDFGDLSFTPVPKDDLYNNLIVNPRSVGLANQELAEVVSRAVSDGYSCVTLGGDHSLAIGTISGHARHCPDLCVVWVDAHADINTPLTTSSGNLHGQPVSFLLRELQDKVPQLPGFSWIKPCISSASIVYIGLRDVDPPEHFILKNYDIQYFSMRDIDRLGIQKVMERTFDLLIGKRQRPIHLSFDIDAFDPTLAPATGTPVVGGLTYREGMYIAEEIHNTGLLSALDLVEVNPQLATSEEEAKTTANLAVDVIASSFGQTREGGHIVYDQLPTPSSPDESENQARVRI
# [7] = biological target: T3, Proteasome subunit beta (Trypanosoma cruzi) (UniProt O96673); assay: Trypanosoma cruzi proteasome chymotrypsin-like activity (TcProtChymo) assay.; note: in the data most compounds retested in dose-response had high values; format: functional; conditions: 9.37 µM
# T3 sequence (whole entry): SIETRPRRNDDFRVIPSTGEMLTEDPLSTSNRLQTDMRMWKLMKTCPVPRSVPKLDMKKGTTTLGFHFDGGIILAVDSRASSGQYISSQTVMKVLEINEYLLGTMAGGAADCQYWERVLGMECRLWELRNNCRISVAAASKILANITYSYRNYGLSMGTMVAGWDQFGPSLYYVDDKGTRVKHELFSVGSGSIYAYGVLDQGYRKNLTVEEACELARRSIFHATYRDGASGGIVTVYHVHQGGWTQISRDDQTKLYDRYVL
# [8] = organism: Homo sapiens; assay: To identify inhibition of the IFN signalling (Jak-Stat) pathway via expression of an eGFP reporter gene under the control of an IFN-stimulated response element (ISRE) containing MxA promoter.; format: functional; conditions: 30 µM
# [9] = biological target: T4, Tyrosyl-tRNA synthetase, putative (Trypanosoma cruzi (strain CL Brener)) (UniProt Q4DSP6); assay: Trypanosoma cruzi tyrosyl tRNA synthetase (TcYRS) _High Tyrosine SOP; format: functional; conditions: 30 µM; note: in the data most compounds retested in dose-response had high values
# T4 sequence (whole entry): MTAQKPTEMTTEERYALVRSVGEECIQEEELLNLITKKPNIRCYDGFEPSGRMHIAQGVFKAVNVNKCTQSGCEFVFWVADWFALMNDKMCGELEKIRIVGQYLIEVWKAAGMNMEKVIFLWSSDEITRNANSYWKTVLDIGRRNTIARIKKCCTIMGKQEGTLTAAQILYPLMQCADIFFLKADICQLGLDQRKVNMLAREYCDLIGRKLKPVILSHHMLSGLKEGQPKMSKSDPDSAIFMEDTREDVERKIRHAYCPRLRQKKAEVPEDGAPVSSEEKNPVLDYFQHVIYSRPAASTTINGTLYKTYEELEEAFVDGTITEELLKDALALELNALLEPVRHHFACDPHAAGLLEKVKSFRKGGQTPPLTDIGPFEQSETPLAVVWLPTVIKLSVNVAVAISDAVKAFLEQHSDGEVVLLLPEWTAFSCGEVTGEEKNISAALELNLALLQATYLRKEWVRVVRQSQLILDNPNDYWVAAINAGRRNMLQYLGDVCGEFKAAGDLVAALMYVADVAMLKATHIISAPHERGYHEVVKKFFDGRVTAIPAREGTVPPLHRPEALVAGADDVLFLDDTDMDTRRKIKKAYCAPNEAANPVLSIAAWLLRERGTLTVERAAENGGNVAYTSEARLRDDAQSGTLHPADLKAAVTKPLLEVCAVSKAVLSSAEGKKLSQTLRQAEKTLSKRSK
# [10] = biological target: T4, Tyrosyl-tRNA synthetase, putative (Trypanosoma cruzi (strain CL Brener)); assay: Trypanosoma cruzi tyrosyl tRNA synthetase (TcYRS) SOP; format: functional; conditions: 30 µM
# [11] = biological target: Chromo domain-containing protein 1 (Saccharomyces cerevisiae (strain ATCC 204508 / S288c) (Baker's yeast)) (UniProt P32657); assay: ScCHD-1 Enzyme Inhibition Assay; format: functional; conditions: 30 µM; note: in the data most compounds retested in dose-response had high values
# Chain of Chromo domain-containing protein 1 (Saccharomyces cerevisiae (strain ATCC 204508 / S288c) (Baker's yeast)) (P32657 whole entry, the tested form may be a part): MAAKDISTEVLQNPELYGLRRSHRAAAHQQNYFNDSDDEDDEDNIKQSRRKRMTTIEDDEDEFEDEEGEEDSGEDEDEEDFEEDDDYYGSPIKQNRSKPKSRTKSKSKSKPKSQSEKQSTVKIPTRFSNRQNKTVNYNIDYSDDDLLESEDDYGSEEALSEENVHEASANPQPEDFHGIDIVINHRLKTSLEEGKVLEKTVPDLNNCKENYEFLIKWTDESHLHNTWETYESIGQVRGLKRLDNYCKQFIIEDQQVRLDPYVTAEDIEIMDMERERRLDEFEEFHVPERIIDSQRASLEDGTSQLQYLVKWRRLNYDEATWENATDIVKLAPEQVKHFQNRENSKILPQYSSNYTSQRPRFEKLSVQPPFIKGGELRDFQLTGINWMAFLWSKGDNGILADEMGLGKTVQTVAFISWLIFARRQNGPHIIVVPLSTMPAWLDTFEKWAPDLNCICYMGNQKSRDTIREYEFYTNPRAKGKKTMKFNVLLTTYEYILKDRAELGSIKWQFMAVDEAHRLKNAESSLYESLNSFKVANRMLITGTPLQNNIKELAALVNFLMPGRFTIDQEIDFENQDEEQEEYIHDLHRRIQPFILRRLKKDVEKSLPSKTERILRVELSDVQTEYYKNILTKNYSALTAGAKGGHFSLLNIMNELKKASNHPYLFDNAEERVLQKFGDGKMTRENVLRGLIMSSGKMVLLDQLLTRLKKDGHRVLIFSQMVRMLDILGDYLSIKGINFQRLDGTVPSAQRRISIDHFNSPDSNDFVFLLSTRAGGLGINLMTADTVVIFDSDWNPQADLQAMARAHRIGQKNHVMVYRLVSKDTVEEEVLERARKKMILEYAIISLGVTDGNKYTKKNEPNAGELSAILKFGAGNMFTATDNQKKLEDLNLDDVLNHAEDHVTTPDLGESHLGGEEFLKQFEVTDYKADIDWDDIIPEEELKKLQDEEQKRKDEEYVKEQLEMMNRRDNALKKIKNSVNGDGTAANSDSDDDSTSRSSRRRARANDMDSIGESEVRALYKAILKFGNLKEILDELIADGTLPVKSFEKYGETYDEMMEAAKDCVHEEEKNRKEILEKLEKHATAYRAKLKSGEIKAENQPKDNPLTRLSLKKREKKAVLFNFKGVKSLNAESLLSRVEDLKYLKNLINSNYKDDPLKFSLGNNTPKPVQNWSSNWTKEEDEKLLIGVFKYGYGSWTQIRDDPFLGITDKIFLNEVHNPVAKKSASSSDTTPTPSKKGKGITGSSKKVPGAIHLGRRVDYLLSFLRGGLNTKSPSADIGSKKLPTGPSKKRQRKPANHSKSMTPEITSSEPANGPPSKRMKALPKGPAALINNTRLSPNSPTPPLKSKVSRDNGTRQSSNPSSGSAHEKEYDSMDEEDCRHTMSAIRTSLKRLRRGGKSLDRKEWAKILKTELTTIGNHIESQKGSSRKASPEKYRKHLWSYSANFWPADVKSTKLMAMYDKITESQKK
SMILES,Percent Effect [1],Percent Effect [2],Percent Effect [3],Percent Effect [4],Percent Effect [5],Percent Effect [6],Percent Effect [7],Percent Effect [8],Percent Effect [9],Percent Effect [10],Percent Effect [11]
CCn1cc(CN2CCCN(C(=O)c3sccc3C#N)CC2)cn1,-4.12%,2.53%,-2.86%,-2.29%,-1.04%,-1.14%,-7.94%,-14%,2.46%,3.8%,4.04%
Cc1noc(C2CCCN(C(=O)c3ccc(Br)cc3F)C2)n1 (stereo not drawn),-5.32%,10.4%,2.06%,2.58%,6.95%,2.74%,6.87%,-5.04%,1.91%,18.8%,-19.5%
CCN(CC(=O)NC)C(=O)Cc1nc(-c2ccco2)oc1C,-8.15%,5.33%,-6.53%,3.51%,0.876%,5.73%,16.9%,10.7%,8.2%,13.6%,-5.99%
O=C(NCc1ccco1)[C@@]12CCO[C@@H]1CCN(CCN1CCCC1)C2,-6.16%,16%,-5.27%,-2.5%,5.21%,-51.1%,18.5%,-5.93%,6.25%,22.5%,-12%
O=C(Cc1ccccn1)N1C[C@@H]2CC[C@H](C1)N(Cc1ccccc1)C2=O,-1.67%,2.7%,0.96%,6.03%,-4.05%,-4.29%,14.7%,12%,5.82%,4.88%,-2.65%
O=C(O)c1ccc(F)c(S(=O)(=O)Nc2c(F)cccc2-n2cccn2)c1,-6.05%,2.67%,-4.66%,12.6%,2.04%,3.12%,8.02%,2.56%,4.92%,8.64%,-3.46%
O=C(CCc1cnn(-c2ccccc2)c1)N1CCCC(n2cccn2)C1 (stereo not drawn),-2.31%,10.5%,2.58%,12.9%,3.38%,4.98%,0.668%,14.7%,8.33%,17.1%,-11.6%
CSc1nccn1-c1cccc(C(=O)NCc2nnc(C)n2C)c1,-3.63%,13.2%,-0.262%,12.6%,4.01%,1.08%,3.98%,15.6%,6.4%,23.5%,-2.71%
